# Results reported in PubChem BioAssay AID1159580 (chemical genetic matrix, 2015).
# Among all 5,500 compounds or so, about 2,000 (36%) were called active. Roughly 18% stayed inconclusive and do not appear here. The list shows a part of the results. Values without a mark were called inactive. Rule as the data show it: active = normalized growth mostly below about 0.91 (no sharp cut-off); inconclusive = no clear call, values can overlap the other calls; inactive = mostly above about 0.92.
# Experiment: chemical genetic growth profiling, strain panel (AID 1159580);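 also: tested at 20 µM; growth read once vehicle control cultures reached saturation at 30 °C; 1 = growth at the plate median or of vehicle wells; lower values mean less growth of the strain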
# Conditions: growth OD
compound,measurement,setting,value
COc1ccc(-c2coc3c(O)c(OC)ccc3c2=O)cc1,normalized growth,"S. cerevisiae deletion strains, locus YKL009W, strain mrt4, stronger effect = lower value",0.865 (active)
same,normalized growth,"S. cerevisiae deletion strains, locus YKL068W, stronger effect = lower value",0.94 (active)
same,normalized growth,"S. cerevisiae deletion strains, locus YKL085W, strain MDH1 (second series), stronger effect = lower value",0.935
same,normalized growth,"S. cerevisiae deletion strains, locus YKL085W, strain MDH1, stronger effect = lower value",0.935
same,normalized growth,"S. cerevisiae deletion strains, locus YKL160W, strain elf1, stronger effect = lower value",0.869 (active)
same,normalized growth,"S. cerevisiae deletion strains, locus YKL190W, strain CNB1, stronger effect = lower value",0.932
same,normalized growth,"S. cerevisiae deletion strains, locus YKR001C, strain vps1, stronger effect = lower value",0.82 (active)
same,normalized growth,"S. cerevisiae deletion strains, locus YKR026C, strain gcn3, stronger effect = lower value",0.967
same,normalized growth,"S. cerevisiae deletion strains, locus YKR091W, strain srl3, stronger effect = lower value",0.961
same,normalized growth,"S. cerevisiae deletion strains, locus YLL001W, strain dnm1, stronger effect = lower value",0.914
same,normalized growth,"S. cerevisiae deletion strains, locus YLL026W, stronger effect = lower value",0.966
same,normalized growth,"S. cerevisiae deletion strains, locus YLL041C, strain sdh2, stronger effect = lower value",0.956
same,normalized growth,"S. cerevisiae deletion strains, locus YLR027C, strain aat2, stronger effect = lower value",0.964
same,normalized growth,"S. cerevisiae deletion strains, locus YLR039C, strain RIC1, stronger effect = lower value",0.491 (active)
same,normalized growth,"S. cerevisiae deletion strains, locus YLR058C, strain SHM2, stronger effect = lower value",0.9
same,normalized growth,"S. cerevisiae deletion strains, locus YLR102C, strain apc9, stronger effect = lower value",0.941
same,normalized growth,"S. cerevisiae deletion strains, locus YLR113W, strain HOG1, stronger effect = lower value",0.994
same,normalized growth,"S. cerevisiae deletion strains, locus YLR221C, strain rsa3, stronger effect = lower value",0.957
same,normalized growth,"S. cerevisiae deletion strains, locus YLR258W, strain gsy2, stronger effect = lower value",0.925
same,normalized growth,"S. cerevisiae deletion strains, locus YLR262C, strain YPT6 (second series), stronger effect = lower value",0.736 (active)
same,normalized growth,"S. cerevisiae deletion strains, locus YLR268W, strain sec22, stronger effect = lower value",0.766 (active)
same,normalized growth,"S. cerevisiae deletion strains, locus YLR320W, strain mms22, stronger effect = lower value",0.827 (active)
same,normalized growth,"S. cerevisiae deletion strains, locus YLR330W, strain CHS5, stronger effect = lower value",0.838 (active)
same,normalized growth,"S. cerevisiae deletion strains, locus YLR342W, strain FKS1 (second series), stronger effect = lower value",0.843
same,normalized growth,"S. cerevisiae deletion strains, locus YLR342W, strain FKS1, stronger effect = lower value",0.963
same,normalized growth,"S. cerevisiae deletion strains, locus YLR357W, strain rsc2, stronger effect = lower value",0.899
same,normalized growth,"S. cerevisiae deletion strains, locus YLR370C, strain arc18, stronger effect = lower value",0.974
same,normalized growth,"S. cerevisiae deletion strains, locus YLR371W, strain rom2, stronger effect = lower value",0.922
same,normalized growth,"S. cerevisiae deletion strains, locus YLR384C, strain iki3, stronger effect = lower value",0.989
same,normalized growth,"S. cerevisiae deletion strains, locus YLR418C, strain cdc73, stronger effect = lower value",0.722 (active)
same,normalized growth,"S. cerevisiae deletion strains, locus YML016C, strain PPZ1, stronger effect = lower value",0.925
same,normalized growth,"S. cerevisiae deletion strains, locus YML032C, strain rad52, stronger effect = lower value",0.862 (active)
same,normalized growth,"S. cerevisiae deletion strains, locus YML120C, strain ndi1, stronger effect = lower value",0.893 (active)
same,normalized growth,"S. cerevisiae deletion strains, locus YML124C, strain tub3, stronger effect = lower value",0.937
same,normalized growth,"S. cerevisiae deletion strains, locus YMR058W, strain fet3, stronger effect = lower value",0.952
same,normalized growth,"S. cerevisiae deletion strains, locus YMR078C, strain ctf18, stronger effect = lower value",0.864 (active)
same,normalized growth,"S. cerevisiae deletion strains, locus YMR125W, strain sto1, stronger effect = lower value",0.964
same,normalized growth,"S. cerevisiae deletion strains, locus YMR129W, stronger effect = lower value",0.969
same,normalized growth,"S. cerevisiae deletion strains, locus YMR205C, strain PFK2, stronger effect = lower value",0.824 (active)
same,normalized growth,"S. cerevisiae deletion strains, locus YMR223W, strain ubp8, stronger effect = lower value",0.881 (active)
same,normalized growth,"S. cerevisiae deletion strains, locus YMR231W, strain pep5, stronger effect = lower value",0.987
same,normalized growth,"S. cerevisiae deletion strains, locus YMR307W, strain GAS1, stronger effect = lower value",0.58 (active)
same,normalized growth,"S. cerevisiae deletion strains, locus YNL067W, strain RPL9B, stronger effect = lower value",0.959
same,normalized growth,"S. cerevisiae deletion strains, locus YNL071W, strain lat1, stronger effect = lower value",0.571 (active)
same,normalized growth,"S. cerevisiae deletion strains, locus YNL128W, strain TEP1, stronger effect = lower value",0.889
same,normalized growth,"S. cerevisiae deletion strains, locus YNL183C, strain NPR1, stronger effect = lower value",0.952
same,normalized growth,"S. cerevisiae deletion strains, locus YNL209W, strain ssb2, stronger effect = lower value",0.948
same,normalized growth,"S. cerevisiae deletion strains, locus YNL233W, strain BNI4, stronger effect = lower value",0.879
same,normalized growth,"S. cerevisiae deletion strains, locus YNL248C, strain rpa49, stronger effect = lower value",0.965
same,normalized growth,"S. cerevisiae deletion strains, locus YNL250W, strain rad50, stronger effect = lower value",0.928
same,normalized growth,"S. cerevisiae deletion strains, locus YNL271C, strain bni1, stronger effect = lower value",0.941
same,normalized growth,"S. cerevisiae deletion strains, locus YNL298W, strain CLA4, stronger effect = lower value",0.904 (active)
same,normalized growth,"S. cerevisiae deletion strains, locus YNL307C, strain MCK1, stronger effect = lower value",0.595 (active)
same,normalized growth,"S. cerevisiae deletion strains, locus YNL322C, strain KRE1 (second series), stronger effect = lower value",0.839 (active)
same,normalized growth,"S. cerevisiae deletion strains, locus YNL322C, strain KRE1, stronger effect = lower value",0.939
same,normalized growth,"S. cerevisiae deletion strains, locus YNR049C, strain mso1, stronger effect = lower value",0.995
same,normalized growth,"S. cerevisiae deletion strains, locus YNR052C, strain pop2, stronger effect = lower value",0.925
same,normalized growth,"S. cerevisiae deletion strains, locus YOL012C, strain htz1",0.727
same,normalized growth,"S. cerevisiae deletion strains, locus YOL147C, strain pex11, stronger effect = lower value",0.836 (active)
same,normalized growth,"S. cerevisiae deletion strains, locus YOR001W, strain rrp6, stronger effect = lower value",0.974
same,normalized growth,"S. cerevisiae deletion strains, locus YOR061W, strain CKA2, stronger effect = lower value",0.912
same,normalized growth,"S. cerevisiae deletion strains, locus YOR069W, strain VPS5, stronger effect = lower value",0.941
same,normalized growth,"S. cerevisiae deletion strains, locus YOR070C, strain gyp1, stronger effect = lower value",0.994
same,normalized growth,"S. cerevisiae deletion strains, locus YOR080W, strain dia2, stronger effect = lower value",0.992
same,normalized growth,"S. cerevisiae deletion strains, locus YOR083W, strain WHI5, stronger effect = lower value",0.902
same,normalized growth,"S. cerevisiae deletion strains, locus YOR106W, strain vam3, stronger effect = lower value",0.882
same,normalized growth,"S. cerevisiae deletion strains, locus YOR136W, strain idh2, stronger effect = lower value",0.927
same,normalized growth,"S. cerevisiae deletion strains, locus YOR144C, strain elg1, stronger effect = lower value",0.894 (active)
same,normalized growth,"S. cerevisiae deletion strains, locus YOR184W, strain ser1, stronger effect = lower value",0.708 (active)
same,normalized growth,"S. cerevisiae deletion strains, locus YOR231W, strain MKK1, stronger effect = lower value",1.02
same,normalized growth,"S. cerevisiae deletion strains, locus YOR265W, strain rbl2, stronger effect = lower value",0.984
same,normalized growth,"S. cerevisiae deletion strains, locus YOR270C, strain vph1, stronger effect = lower value",0.888
same,normalized growth,"S. cerevisiae deletion strains, locus YOR290C, strain snf2, stronger effect = lower value",0.807 (active)
same,normalized growth,"S. cerevisiae deletion strains, locus YOR316C, strain cot1, stronger effect = lower value",0.943
same,normalized growth,"S. cerevisiae deletion strains, locus YPL051W, strain arl3, stronger effect = lower value",0.87 (active)
same,normalized growth,"S. cerevisiae deletion strains, locus YPL078C, strain atp4, stronger effect = lower value",0.836 (active)
same,normalized growth,"S. cerevisiae deletion strains, locus YPL106C, strain sse1, stronger effect = lower value",0.903
same,normalized growth,"S. cerevisiae deletion strains, locus YPL240C, strain hsp82, stronger effect = lower value",0.946
same,normalized growth,"S. cerevisiae deletion strains, locus YPL256C, strain CLN2, stronger effect = lower value",0.989
same,normalized growth,"S. cerevisiae deletion strains, locus YPR119W, strain clb2, stronger effect = lower value",0.928 (active)
same,normalized growth,"S. cerevisiae deletion strains, locus YPR141C, strain kar3, stronger effect = lower value",0.932
same,normalized growth,"S. cerevisiae deletion strains, locus YPR163C, strain tif3, stronger effect = lower value",0.694 (active)
same,normalized growth,"S. cerevisiae deletion strains, locus YPR167C, strain met16, stronger effect = lower value",0.926
same,normalized growth,"S. cerevisiae deletion strains, strain wtn01, stronger effect = lower value",0.846 (active)
same,normalized growth,"S. cerevisiae strains, strain wild type, stronger effect = lower value",0.83 (active)
